Results reported in the supplement of paper PMC4466140.

Assays:
Test in all cases: SPOT peptide array binding signal intensity (averaged, normalized) (arbitrary units (background-subtracted, floor 0; scale differs between SH3 domains)); higher = stronger binding of the SH3 domain to the peptide
[1] = target: AgAbp1
Outline: (§1)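 E. coli BL21(DE3) was used to express GST-fused SH3 domains from four yeast species, which were then purified on glutathione Sepharose. These were incubated at 10 μg/ml in TBS-based blocking buffer overnight at 4°C on cellulose membranes carrying synthetic 15-mer peptides, in which cysteines were replaced by serines. Binding signal is the replicate average of normalized, background-subtracted spot intensity, in arbitrary units that differ between domains.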

[2] = target: AgBbc1
Outline: as §1

[3] = target: AgBem1-D1
Outline: as §1

[4] = target: AgBzz1-D1
Outline: as §1

[5] = target: AgBzz1-D2
Outline: as §1

[6] = target: AgCyk3
Outline: as §1

[7] = target: AgFus1
Outline: as §1

[8] = target: AgHof1
Outline: as §1

[9] = target: AgHse1
Outline: as §1

[10] = target: AgLsb1
Outline: as §1

[11] = target: AgLsb4
Outline: as §1

[12] = target: AgMyo5
Outline: as §1

[13] = target: AgNbp2
Outline: as §1

[14] = target: AgRvs167
Outline: as §1

[15] = target: AgSho1
Outline: as §1

[16] = target: AgSla1-D1-D2
Outline: as §1

[17] = target: AgSla1-D3
Outline: as §1

[18] = target: CaAbp1-D1
Outline: as §1

[19] = target: CaAbp1-D2
Outline: as §1

[20] = target: CaBbc1
Outline: as §1

[21] = target: CaBem1-D1
Outline: as §1

[22] = target: CaBzz1-D1
Outline: as §1

[23] = target: CaBzz1-D2
Outline: as §1

[24] = target: CaCyk3
Outline: as §1

[25] = target: CaFus1
Outline: as §1

[26] = target: CaHof1
Outline: as §1

[27] = target: CaHse1
Outline: as §1

[28] = target: CaLsb1
Outline: as §1

[29] = target: CaLsb4
Outline: as §1

[30] = target: CaMyo5
Outline: as §1

[31] = target: CaNbp2
Outline: as §1

[32] = target: CaRvs167
Outline: as §1

[33] = target: CaRvs167-3
Outline: as §1

[34] = target: CaSho1
Outline: as §1

[35] = target: CaSla1-D1-D2
Outline: as §1

[36] = target: CaSla1-D3
Outline: as §1

[37] = target: ScAbp1
Outline: as §1

[38] = target: ScBbc1
Outline: as §1

[39] = target: ScBem1-D1
Outline: as §1

[40] = target: ScBzz1-D1
Outline: as §1

[41] = target: ScBzz1-D2
Outline: as §1

[42] = target: ScCyk3
Outline: as §1

[43] = target: ScFus1
Outline: as §1

[44] = target: ScHof1
Outline: as §1

[45] = target: ScHse1
Outline: as §1

[46] = target: ScLsb1
Outline: as §1

[47] = target: ScLsb2
Outline: as §1

[48] = target: ScLsb3
Outline: as §1

[49] = target: ScLsb4
Outline: as §1

[50] = target: ScMyo3
Outline: as §1

[51] = target: ScMyo5
Outline: as §1

[52] = target: ScNbp2
Outline: as §1

[53] = target: ScPex13
Outline: as §1

[54] = target: ScRvs167
Outline: as §1

[55] = target: ScSho1
Outline: as §1

[56] = target: ScSla1-D1-D2
Outline: as §1

[57] = target: ScSla1-D3
Outline: as §1

[58] = target: SpAbp1-D1
Outline: as §1

[59] = target: SpBbc1
Outline: as §1

[60] = target: SpBzz1-D1
Outline: as §1

[61] = target: SpBzz1-D2
Outline: as §1

[62] = target: SpCyk3
Outline: as §1

[63] = target: SpHof1
Outline: as §1

[64] = target: SpHof1-2
Outline: as §1

[65] = target: SpHof1-3
Outline: as §1

[66] = target: SpHse1
Outline: as §1

[67] = target: SpLsb1
Outline: as §1

[68] = target: SpLsb4
Outline: as §1

[69] = target: SpMyo1
Outline: as §1

[70] = target: SpNbp2
Outline: as §1

[71] = target: SpPex13
Outline: as §1

[72] = target: SpRvs167
Outline: as §1

[73] = target: SpSla1-D1-D2
Outline: as §1

[74] = target: SpSla1-D3
Outline: as §1

GRLRPKRIAPWHLIQ
SPOT peptide array binding signal intensity [1]: 84.5 | SPOT peptide array binding signal intensity [2]: 22.8 | SPOT peptide array binding signal intensity [3]: 21 | SPOT peptide array binding signal intensity [4]: 22 | SPOT peptide array binding signal intensity [5]: 15.5 | SPOT peptide array binding signal intensity [6]: 4 | SPOT peptide array binding signal intensity [7]: 106 | SPOT peptide array binding signal intensity [8]: 15 | SPOT peptide array binding signal intensity [9]: 542 | SPOT peptide array binding signal intensity [10]: ≤ 0 | SPOT peptide array binding signal intensity [11]: 36 | SPOT peptide array binding signal intensity [12]: 0.5 | SPOT peptide array binding signal intensity [13]: 590 | SPOT peptide array binding signal intensity [14]: 3.83 | SPOT peptide array binding signal intensity [15]: ≤ 0 | SPOT peptide array binding signal intensity [16]: 44 | SPOT peptide array binding signal intensity [17]: 2.5 | SPOT peptide array binding signal intensity [18]: 1010 | SPOT peptide array binding signal intensity [19]: 666 | SPOT peptide array binding signal intensity [20]: 156 | SPOT peptide array binding signal intensity [21]: 26 | SPOT peptide array binding signal intensity [22]: 73 | SPOT peptide array binding signal intensity [23]: 79.2 | SPOT peptide array binding signal intensity [24]: 112 | SPOT peptide array binding signal intensity [25]: 178 | SPOT peptide array binding signal intensity [26]: 0.75 | SPOT peptide array binding signal intensity [27]: 11.8 | SPOT peptide array binding signal intensity [28]: ≤ 0 | SPOT peptide array binding signal intensity [29]: 67 | SPOT peptide array binding signal intensity [30]: 2.5 | SPOT peptide array binding signal intensity [31]: 1940 | SPOT peptide array binding signal intensity [32]: 9.17 | SPOT peptide array binding signal intensity [33]: 49.2 | SPOT peptide array binding signal intensity [34]: 174 | SPOT peptide array binding signal intensity [35]: 143 | SPOT peptide array binding signal intensity [36]: 1 | SPOT peptide array binding signal intensity [37]: 13 | SPOT peptide array binding signal intensity [38]: 24.5 | SPOT peptide array binding signal intensity [39]: 8.5 | SPOT peptide array binding signal intensity [40]: 0.5 | SPOT peptide array binding signal intensity [41]: 3 | SPOT peptide array binding signal intensity [42]: 242 | SPOT peptide array binding signal intensity [43]: 106 | SPOT peptide array binding signal intensity [44]: 0.25 | SPOT peptide array binding signal intensity [45]: 1020 | SPOT peptide array binding signal intensity [46]: 2.5 | SPOT peptide array binding signal intensity [47]: 2 | SPOT peptide array binding signal intensity [48]: 131 | SPOT peptide array binding signal intensity [49]: 2 | SPOT peptide array binding signal intensity [50]: 1 | SPOT peptide array binding signal intensity [51]: 1.5 | SPOT peptide array binding signal intensity [52]: 1940 | SPOT peptide array binding signal intensity [53]: 10 | SPOT peptide array binding signal intensity [54]: 27.7 | SPOT peptide array binding signal intensity [55]: 195 | SPOT peptide array binding signal intensity [56]: 134 | SPOT peptide array binding signal intensity [57]: 5 | SPOT peptide array binding signal intensity [58]: 226 | SPOT peptide array binding signal intensity [59]: 1 | SPOT peptide array binding signal intensity [60]: 228

RVTRKRPREPKSTND
SPOT peptide array binding signal intensity [31]: 266 | SPOT peptide array binding signal intensity [32]: 4 | SPOT peptide array binding signal intensity [33]: 79.2 | SPOT peptide array binding signal intensity [34]: 327 | SPOT peptide array binding signal intensity [35]: 146 | SPOT peptide array binding signal intensity [36]: ≤ 0 | SPOT peptide array binding signal intensity [37]: 50 | SPOT peptide array binding signal intensity [38]: 88 | SPOT peptide array binding signal intensity [39]: 76 | SPOT peptide array binding signal intensity [40]: 12 | SPOT peptide array binding signal intensity [41]: 10 | SPOT peptide array binding signal intensity [42]: 204 | SPOT peptide array binding signal intensity [43]: 312 | SPOT peptide array binding signal intensity [44]: 2.5 | SPOT peptide array binding signal intensity [45]: 1040 | SPOT peptide array binding signal intensity [46]: 5.25 | SPOT peptide array binding signal intensity [47]: 11 | SPOT peptide array binding signal intensity [48]: 244 | SPOT peptide array binding signal intensity [49]: 17 | SPOT peptide array binding signal intensity [50]: 7 | SPOT peptide array binding signal intensity [51]: 4.75 | SPOT peptide array binding signal intensity [52]: 378 | SPOT peptide array binding signal intensity [53]: 1.25 | SPOT peptide array binding signal intensity [54]: 20.3 | SPOT peptide array binding signal intensity [55]: 862 | SPOT peptide array binding signal intensity [56]: 779 | SPOT peptide array binding signal intensity [57]: 15.2 | SPOT peptide array binding signal intensity [58]: 345 | SPOT peptide array binding signal intensity [59]: 2.5 | SPOT peptide array binding signal intensity [60]: 184 | SPOT peptide array binding signal intensity [61]: ≤ 0 | SPOT peptide array binding signal intensity [62]: 4.5 | SPOT peptide array binding signal intensity [63]: 222 | SPOT peptide array binding signal intensity [64]: 5.5 | SPOT peptide array binding signal intensity [65]: 316 | SPOT peptide array binding signal intensity [66]: 298 | SPOT peptide array binding signal intensity [67]: 11.5 | SPOT peptide array binding signal intensity [68]: 292 | SPOT peptide array binding signal intensity [69]: 3 | SPOT peptide array binding signal intensity [70]: 1040 | SPOT peptide array binding signal intensity [71]: 13 | SPOT peptide array binding signal intensity [72]: 7.33 | SPOT peptide array binding signal intensity [73]: 1 | SPOT peptide array binding signal intensity [74]: 5
